Each structure is given as a SMILES string. The campaign covered roughly 360,000 compounds. About 3,800 (1.1%) were called active. This excerpt belongs to a sample that is enriched for actives. A number with no mark means an inactive call.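 Rule for the calls: active = compounds causing at least 50% loss of cell viability in the single-dose screen, relative to plate controls; inactive = the rest.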

A short description of the experiment: viability loss with TRAIL in NB7+C8 cells, primary screen, TRAIL sensitizer project, cell-based, ATPlite luminescence (AID 624354). The conditions noted are these: at 10 µM, hits give high values. On the technique in general: ATP-based viability assays read luminescence as a measure of living cells.
As for `COCCN(C(=O)CSCc1ccc(C)cc1)c1c(N)n(CC(C)C)c(=O)[nH]c1=O`, the inhibition (viability loss, TRAIL sensitization) is -0.426%.
Under `NC(=O)COc1ccc(NC(=O)c2ccccc2-c2ccccc2)cc1` stands -7.08%.
Under `CCOc1ccc(C(C)=O)cc1CSc1nnc(-c2ccncc2)n1CCOC` stands -21.1%; under `CN1CCN(CCCNC(=O)c2ccc(/C=C3\Oc4ccccc4N(Cc4ccc(Cl)cc4)C3=O)cc2)CC1`, 70.5% (active).
With `CCc1nnc(NS(=O)(=O)c2ccc(NC(=O)c3cccc(OC(F)(F)C(F)F)c3)cc2)s1` the figure was -18.2%.
For `Cc1ccnc(NC(=O)CNC(=O)c2ccccc2)c1`, the inhibition (viability loss, TRAIL sensitization) was -13.7%.
Turning to `COc1cc(NC(=O)c2[nH]cnc2C(N)=O)cc(C(=O)Nc2cccc(C(F)(F)F)c2)c1`, the inhibition (viability loss, TRAIL sensitization) was 86% (active).
Take `COc1ccc(-c2cc3ccc(OCc4nn[nH]n4)cc3oc2=O)cc1`: the inhibition (viability loss, TRAIL sensitization) is 56.7% (active).
Under `COc1ccc(CN2CC(C(=O)NCCc3ccc(Cl)cc3)CC2=O)cc1` (stereo unspecified) stands 10.4%; under `CN(C)NC(=O)C(NC(=O)c1ccc(N)cc1)C12CC3CC(CC(C3)C1)C2` (stereo unspecified), -0.166%.
With `N#Cc1c(-c2cccs2)nc(SCC(=O)c2ccc(Br)cc2)[nH]c1=O` the figure was -12.9%; with `Clc1ccc(-c2cc(-c3ccccn3)on2)c(Cl)c1`, 87.7% (active); with `CC(C)CNC(=O)COC(=O)c1ccccc1OCC(=O)Nc1ccc(Br)cc1`, 5.47%.
Under `CCOc1ccc(-c2nnc(-c3ccco3)o2)cc1` stands 55.3% (active); under `CC1(C(=O)NS(=O)(=O)Cc2cccc(Cl)c2)CCN1C(=O)Cc1ccc(Cl)cc1Cl` (stereo unspecified), -0.832%.
Turning to `CC(=O)Nc1c(-c2ccc(C)cc2)nc2ccc(Cl)cn12`, the inhibition (viability loss, TRAIL sensitization) is -3.92%.
Under `NC(=O)c1ccc(N2CCOCC2)nc1` stands -4.39%; under `COc1ccc(N2CC(C(=O)N[C@@H](C)C(=O)N3CCCCC3)CC2=O)cc1` (stereo partly specified), 5.67%.
Under `Cc1ccc(-c2ccc(=O)n(CC(=O)NCCCN3CCCCC3)n2)cc1` stands 16%; under `O=C(Nc1ccc(Cl)cn1)c1ccc2c(c1)OCCO2`, 64% (active); under `CC(=O)Nc1cccc(C(=O)OCN2C(=O)c3ccccc3C2=O)c1`, -5.54%.
Under `COC(=O)/C(=C\Nc1ccccc1)NC(=O)c1ccc(Cl)cc1Cl` stands 10.1%.
On to `COc1ccc(C2c3c(C)nn(-c4ccccc4)c3NC(=O)N2c2ccccc2)cc1` (stereo unspecified), for which the inhibition (viability loss, TRAIL sensitization) was -5.29%.
Under `CCCNC(=O)c1cc(C2CCCCN2C(=O)OC)on1` (stereo unspecified) stands -21.1%.
With `CCOC(=O)c1c(NC(=O)COC(=O)c2ccc(S(=O)(=O)C(F)F)cc2)sc(C(=O)N(C)C)c1C` the figure was -18.3%.
Under `Cc1cccc(CC2(O)C(=O)Nc3ccccc32)n1` (stereo unspecified) stands -8.54%.
Take `CCOC(=O)C1=C(c2ccccc2)N=C2SCC(=O)N2C1c1ccc(O)c(OC)c1` (stereo unspecified): the inhibition (viability loss, TRAIL sensitization) was -13.7%.
Under `CCOc1ccc(-c2cc(C(=O)N/N=C/c3ccc(O)cc3)c3ccccc3n2)cc1` stands 72.3% (active); under `Cc1cnc(NC(=O)Cn2cnc3c2c(=O)n(C)c(=O)n3C)s1`, -2.16%; under `Cc1cc(O)ccc1NC1=CC(=O)CC(C)(C)C1`, 1.23%.
Under `CCOc1ccc2nc(C(=O)N3CCCC(C)C3)sc2c1` (stereo unspecified) stands 31.9%; under `Cc1ccnc(N2C(=O)c3ccc([N+](=O)[O-])cc3C2=O)c1`, -23.1%.
Under `COc1ccc2nc(Nc3nc(-c4cc5ccccc5oc4=O)cs3)sc2c1` stands 69.2% (active).
As to `CC1CCCC(NC(=O)c2cc(-c3ccncc3)nc3ccccc23)C1C` (stereo unspecified), the inhibition (viability loss, TRAIL sensitization) is 11.9%.
With `Cn1nc(C(C)(C)C)c(NC(=O)c2sccc2Cl)c1C(C)(C)C` the figure was 15.6%; with `Cc1ccc(N2C(=O)C3C(c4ccccc4)(C2=O)C3(c2ccccc2)c2ccccc2)cc1` (stereo unspecified), 11.6%.
With `C[C@H]1COc2cc(N3CCSCC3)ccc2S(=O)(=O)N1` the figure was -6.12%.
Under `COc1ccc(NC(=O)c2ccc(OC)cc2)cc1` stands 50.5% (active); under `N#Cc1ccc(CN2CCN(CC(=O)Nc3ccccc3C(=O)NC3CC3)CC2)cc1`, -1.82%.
As to `CCOC(=O)c1c(NC(=O)c2ccc(S(=O)(=O)N(C)CC3CCCO3)cc2)sc2c1CC(C)(C)NC2(C)C` (stereo unspecified), the inhibition (viability loss, TRAIL sensitization) is 26.5%.
For `Cc1ccc(NNC(=O)C2CCC2)cc1C`, the inhibition (viability loss, TRAIL sensitization) was -7.51%.
Under `COC(=O)N(NC(=O)C(O)(C(C)C)C(C)C)c1ccccc1` stands 21.8%.
Under `CN(C(=O)CN1C(=O)/C(=C/c2ccc(Cl)cc2)SC1=S)C1CCS(=O)(=O)C1` (stereo unspecified) stands 10.1%; under `Cc1ccc(-c2c3c(=O)n(C)c(=O)n(C)c3cn2-n2cnnc2)cc1`, -15.5%; under `CCCC(O)(CCC)C(=O)NN(C(=O)CCl)c1cccc(C)c1`, 5.97%.
With `O=C(c1ccc(F)cc1)n1c(=S)nc2ccccn21` the figure was 83% (active); with `CCCc1cc(C(=O)Nc2ccc(Cl)cn2)cs1`, 48.6%; with `O=C(CC(O)(C(F)(F)F)C(F)(F)F)Nc1ccc(Cl)c(Cl)c1`, 62.6% (active).
Take `N/C(=N\OC(=O)CCC1CCCCC1)c1ccccn1`: the inhibition (viability loss, TRAIL sensitization) is -5.71%.
With `Cc1ccc(S(=O)(=O)N(CC(=O)Nc2cccc([N+](=O)[O-])c2)Cc2ccc(Cl)cc2)cc1` the figure was 4.71%; with `COc1ccc(COC(=O)c2n[nH]c3ccccc23)cc1F`, -10.3%; with `O=C(O)c1ccc(N/N=C/c2cn(-c3ccccc3)nc2-c2cccs2)cc1`, 76.2% (active).
Under `CCN(CC(=O)NC1CCS(=O)(=O)C1)c1nc(-c2cccnc2)nc2ccccc12` (stereo unspecified) stands 11.4%; under `Cc1cc2cc3c(cc2nc1SCC(=O)Nc1c(C)cccc1C)CCC3`, 3.78%; under `CCCCc1cc(=O)oc2cc(C)cc(OCc3nn[nH]n3)c12`, 10.2%.
With `Cc1ccc(C2Nc3ccccc3C(=O)N2CCN2CCNC2=O)cc1` (stereo unspecified) the figure was -20.4%; with `CSc1nnc(NC(=O)c2nc(S(=O)(=O)Cc3ccc(C)cc3)ncc2Cl)s1`, 66.5% (active).
As to `Cc1ccccc1C1CC(c2cccs2)=NN1S(C)(=O)=O` (stereo unspecified), the inhibition (viability loss, TRAIL sensitization) was 1.64%.
With `CC(=O)c1c(O)cc2n(c1=O)-c1ccc(Cl)cc1C2(C)C`, the inhibition (viability loss, TRAIL sensitization) is 5.66%.
With `CC(C)Nc1ccc(-n2nc3ccccc3[n+]2[O-])cc1` the figure was 54.6% (active).
With `CN(C)c1cccc(NC(=O)c2ccc(-c3ccc(F)c(F)c3)c3ccoc23)c1` the figure was 20.1%.

Values taken from PubChem BioAssay AID624354 (Sanford-Burnham Center for Chemical Genomics, 2012).
